From PubChem BioAssay

molecular target: Homeobox protein Hox-A13 (Mus musculus) (UniProt Q62424); assay: inhibitors of HoxA13-DNA binding, primary screen, biochemical, fluorescence polarization, labeled oligonucleotide (AID 1185); details: 15 min, higher = more signal, called active from +8 up or from −8 down
Sequence (Q62424 whole entry, looked up): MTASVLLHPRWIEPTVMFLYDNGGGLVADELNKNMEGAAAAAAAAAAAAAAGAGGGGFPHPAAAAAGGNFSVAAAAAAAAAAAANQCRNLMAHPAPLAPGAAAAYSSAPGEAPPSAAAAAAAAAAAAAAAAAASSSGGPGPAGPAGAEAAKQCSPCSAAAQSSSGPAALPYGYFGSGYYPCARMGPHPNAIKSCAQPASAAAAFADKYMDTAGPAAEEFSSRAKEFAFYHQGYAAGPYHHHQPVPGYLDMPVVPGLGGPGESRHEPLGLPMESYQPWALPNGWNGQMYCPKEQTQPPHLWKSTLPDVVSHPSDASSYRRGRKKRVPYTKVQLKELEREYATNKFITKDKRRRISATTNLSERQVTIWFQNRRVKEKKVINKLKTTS

z-score, inactive:
C=CC[C@H](O)c1ccc(O)c(F)c1 -1.51, COc1ccc([Si](C)(C)[C@@H]2[C@@H](CC(=O)N3Cc4ccccc4C[C@H]3CO)O[C@]3(C(=O)N(Cc4ccc(I)cc4)c4ccccc43)[C@H]2C)cc1 -2.35, C=C(C(=O)CC[C@@H](OC(=O)c1ccccc1-c1ccccc1C(=O)O)c1ccc(CO)o1)C(C)C -5.42, CC1CC/C=C\[C@H]2OC34C=CCN(C(C)C)C(=O)[C@H]3N(C(C)CO)C(=O)[C@@H]4C2C(=O)O1 (some centres undefined) -5.82, O=C1O[C@H](c2ccccc2)[C@H](c2ccccc2)N2[C@H]1[C@@H](C(=O)O)[C@]1(C(=O)Nc3ccccc31)[C@H]2c1ccc(OCCO)cc1 -6.4, COc1ccc([Si](C)(C)[C@H]2[C@H](CC(=O)N(CCO)Cc3ccccc3)O[C@@]3(C(=O)N(Cc4ccc(N5C(=O)c6cccc7cccc5c67)cc4)c4ccccc43)[C@@H]2C)cc1 -1.38, CC(C)c1ccc(NN2C(C(O)C3CCCCC3)C=CC3C(=O)N(c4ccccc4)C(=O)C32)cc1 (centres undefined) -2.78, CC(C)N1C(=O)[C@@]2(Cc3ccccc31)c1ccccc1C(=O)N(Cc1ccccc1C(F)(F)F)[C@H]2c1ccc(CO)cc1 -0.791, C=C(C(=O)CC[C@@H](OC(=O)c1ccccc1-c1ccccc1C(=O)O)c1ccc(OCCO)cc1)C(C)C -5.47, C=C(CCCC)/C(=C/C[C@@H](OC(C)=O)c1ccc(OCCO)cc1)c1cc(C(=O)OC)ccc1OC -4.07, C=CCOC(=O)[C@H]1[C@@H]2C(=O)O[C@@H](c3ccccc3)[C@@H](c3ccccc3)N2[C@@H](c2ccc(OCCOC(=O)[C@H]3C[C@H]4C(=O)NCC(=O)N4[C@H]3c3ccc(O)cc3)cc2)[C@]12C(=O)Nc1ccccc12 -0.844, C=C(C(=O)CC[C@@H](OC(=O)c1ccccc1-c1ccccc1C(=O)O)c1cccc(OCCO)c1)C(C)C -4.86, COC(=O)C(CC#Cc1ccc2c(c1)[C@]1(C(=O)N2)[C@H](C(=O)NC[C@H](O)c2ccccc2)[C@H]2C(=O)O[C@H](c3ccccc3)[C@H](c3ccccc3)N2[C@@H]1c1ccc(O)cc1)C(=O)OC -3.56, O=C1C2C=CC(C(O)C3CCCCC3)N(Nc3ccccc3F)C2C(=O)N1c1ccccc1 (centres undefined) 0.182, C=CCNC(=O)[C@@H]1[C@H]2C(=O)O[C@H](c3ccccc3)[C@H](c3ccccc3)N2[C@H](c2ccc(O)cc2)[C@@]12C(=O)N(C(=O)OCCOC)c1ccc(C#CCC(C(=O)OC)C(=O)OC)cc12 -1.28, CN1C2C=C(c3ccc(CO)cc3)C(C3C(=O)N(C(N)=O)C(=O)C32)C1C1CC1 (centres undefined) -6.63, COC(=O)[C@]1(Cc2ccccc2CN=[N+]=[N-])N=C(c2ccc(OCCCO)cc2)O[C@@H]1c1ccccc1N=[N+]=[N-] 0.381, COCCOC(=O)N1C(=O)[C@@]2(c3cc(C#CCC(C(=O)OC)C(=O)OC)ccc31)[C@H](C(=O)N1CCc3cc(OC)c(OC)cc3C1)[C@H]1C(=O)O[C@H](c3ccccc3)[C@H](c3ccccc3)N1[C@@H]2c1ccccc1OCCO 0.96, COC(=O)C(CC#Cc1ccc2c(c1)[C@]1(C(=O)N2)[C@H](c2ccccc2OCCO)N2[C@H](c3ccccc3)[C@H](c3ccccc3)OC(=O)[C@H]2[C@@H]1C(=O)N1CCN(c2ncccn2)CC1)C(=O)OC -1.41, C=CC[C@]1(C(=O)NCCN2CCOCC2)N=C(c2ccc(OCCCO)cc2)O[C@H]1c1ccccc1 -6.22, CN(C)C(=O)[C@]1(CCS(=O)(=O)c2ccccc2)N=C(c2ccc(OCCCO)cc2)O[C@@H]1c1ccccc1CN=[N+]=[N-] -4.39, C=CCC(OC(C)=O)[C@@H]1[C@@H](N(Cc2cccc3ccccc23)C(=O)c2ccc(C)cc2)c2cc(OCCCO)ccc2N1C(=O)Cc1ccc2ccccc2c1 (some centres undefined) -0.0782, COCCCNC(=O)[C@@]1(Cc2ccccc2I)c2ccccc2C(=O)N(Cc2ccccc2C(F)(F)F)[C@H]1c1ccc(CO)cc1 -4.3, O=C(O)C1=CC[C@H]2C(=O)N(c3ccccc3)C(=O)[C@@H]12 -3.04
